Test [1] can be described thus: qHTS for Inhibitors of the Functional Ribonucleoprotein Complex (vRNP) of Lassa (LASV) Arenavirus: LASV Primary Screen - GLuc reporter signal (AID 1347082; calls by dose curve; tested in HEK293 reporter line; note: nearly all actives have a fitted effect of over 60% in size; note: potency is the fitted concentration of half-maximal effect; for activity change, negative = inhibition: % is set by controls: 0 for no effect and ±100 for the full control effect).
A short description of test [2]: qHTS for Inhibitors of the Functional Ribonucleoprotein Complex (vRNP) of Lassa (LASV) Arenavirus: Viability assay - alamar blue signal for LASV Primary Screen (AID 1347083; calls by dose curve; tested in HEK293 reporter line; note: nearly all actives have a fitted effect of over 80% in size; note: potency is the fitted concentration of half-maximal effect). (Quantitative high-throughput screening tests each substance at several concentrations.)
Test [3] in a line: Cytotoxicity counterscreen for inhibitors of SARS-CoV-2 cell entry (AID 1645845). Note: nearly all actives have a fitted effect of over 50% in size. Note: potency is the fitted concentration of half-maximal effect. In a few lines:
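HEK293-ACE2 cells (Expi293F stably expressing human ACE2) seeded overnight, then compound for 1 h plus 48 h at 37C. Viability as ATP content by luminescence; normalized to wells with cells and media-only wells.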
(In general: A counterscreen serves to expose hits that act by an unwanted route or on another target.)

Test [4] is described as follows: Primary qHTS to identify inhibitors of SARS-CoV-2 cell entry (AID 1645846). Note: nearly all actives have a fitted effect of over 45% in size. Note: potency is the fitted concentration of half-maximal effect. Conditions: activity change, negative = inhibition: at 57.1 µM (top of the series) unless noted. In a few lines: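 Using luciferase-reporting pseudoviruses carrying Wuhan-Hu-1 spike, the screen tracks entry into stably ACE2-expressing cells over 48 hr. Activity is expressed relative to spike particles versus particles lacking any fusion protein.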

Test [5] has as its target Nucleoprotein (Lymphocytic choriomeningitis virus (strain Armstrong)) (UniProt P09992). The test is described as follows: qHTS for Inhibitors of the Functional Ribonucleoprotein Complex (vRNP) of Lymphocytic Choriomeningitis Arenaviruses (LCMV): LCMV Primary Screen - GLuc reporter signal (AID 1347086). For activity change, negative = inhibition: % is set by controls: 0 for no effect and ±100 for the full control effect. Note: nearly all actives have a fitted effect of over 70% in size. Note: potency is the fitted concentration of half-maximal effect.
Test [6] in a line: Inducers of the Endoplasmic Reticulum Stress Response (ERSR) in human glioma: Validation (AID 504836; active = well fitted curve in the direction sought with a large enough effect; note: 0% is about no effect). An outline of the steps: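 Stably transfected U87-MG glioma cells carrying a GRP78-based luciferase sensor; 16 h compound incubation. Luminescence end-point read 10 min after Bright-Glo addition at room temperature.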
The nature of test [7]: qHTS profiling of the MIPE4 collection as inhibitors of Plasmodium falciparum (3D7) proliferation (AID 743344; call rule not given here;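 note: scaled between DMSO vehicle wells and 0.29 µM artemisinin as full inhibition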). To be noted: P. falciparum 3D7 in erythrocytes, SYBR Green DNA fluorescence, 72 h; at 28.5 µM (top of the series) unless noted. In a few lines:
(§1)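 Erythrocytes infected with P. falciparum (0.3% parasitemia, 2.5% hematocrit) incubated with compounds 72 h at 37 C, 5% CO2. Lysis with saponin/Triton buffer containing SYBR Green I, overnight at room temperature in the dark; DNA fluorescence (485/535 nm) normalised to 0.29 uM artemisinin and DMSO.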

The nature of test [8]: qHTS profiling of the MIPE4 collection as inhibitors of Plasmodium falciparum (DD2) proliferation (AID 743345; call rule not given here). To be noted: P. falciparum Dd2 in erythrocytes, SYBR Green DNA, 72 h; at 28.5 µM (top of the series) unless noted. In a few lines: as §1
Test [9] is described as follows: qHTS profiling of the MIPE4 collection as inhibitors of Plasmodium falciparum (DD2) proliferation (Rep 2) (AID 743346; call rule not given here). Conditions: P. falciparum Dd2 in erythrocytes, SYBR Green DNA, 72 h; at 28.5 µM (top of the series) unless noted. An outline of the steps:
as §1

The nature of test [10]: qHTS profiling of the MIPE4 collection as inhibitors of Plasmodium falciparum (HB3) proliferation (AID 743347; call rule not given here;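 note: plate controls were DMSO vehicle wells for no effect and artemisinin wells for full effect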). Conditions: P. falciparum HB3 in erythrocytes, SYBR Green DNA, 72 h; at 28.5 µM (top of the series) unless noted. In a few lines: as §1
Test [11] in a line: Primary qHTS for inhibitors of SARS-S pseudo-typed particle cell entry (AID 1479145). Note: % is set by controls: 0 for no effect and ±100 for the full control effect; nearly all actives have a fitted effect of over 45% in size.
Test [12] can be described thus: Primary qHTS for Huh7 cytotoxicity: counterscreen for inhibitors of MERS-S pseudotyped particle cell entry (AID 1479147). To be noted: outcome: dose series up to 57.1 µM unless noted.
Test [13] can be described thus: Primary qHTS for inhibitors of MERS-S pseudo-typed particle cell entry (AID 1479149). Note: nearly all actives have a fitted effect of over 60% in size.
Test [14] in a line: Primary qHTS for Vero E6 cytotoxicity: counterscreen for inhibitors of SARS-S pseudo-typed particle cell entry (AID 1479150). Conditions: outcome: dose series up to 57.1 µM unless noted.
Test [15] can be described thus: Confirmatory qHTS to identify inhibitors of SARS-CoV-2 cell entry (AID 1645844). Note: potency is the fitted concentration of half-maximal effect; nearly all actives have a fitted effect of over 45% in size. An outline of the steps: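 HEK293-ACE2 cells were pretreated 1 h with compound, then infected with MLV-based pseudoparticles bearing C-terminally truncated Wuhan-Hu-1 spike for 48 h at 37C; luciferase luminescence normalized to spike PP and bald PP wells.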
The nature of test [16]: Validation screen for inhibitors of Lassa infection (AID 463096). Note: % is set by controls: 0 for no effect and ±100 for the full control effect.

Records with an inconclusive call do not appear. Activity calls are given as the source filed them. Unless noted, calls come from the whole dose curve.

Chain of Nucleoprotein (Lymphocytic choriomeningitis virus (strain Armstrong)) (P09992 whole entry, looked up): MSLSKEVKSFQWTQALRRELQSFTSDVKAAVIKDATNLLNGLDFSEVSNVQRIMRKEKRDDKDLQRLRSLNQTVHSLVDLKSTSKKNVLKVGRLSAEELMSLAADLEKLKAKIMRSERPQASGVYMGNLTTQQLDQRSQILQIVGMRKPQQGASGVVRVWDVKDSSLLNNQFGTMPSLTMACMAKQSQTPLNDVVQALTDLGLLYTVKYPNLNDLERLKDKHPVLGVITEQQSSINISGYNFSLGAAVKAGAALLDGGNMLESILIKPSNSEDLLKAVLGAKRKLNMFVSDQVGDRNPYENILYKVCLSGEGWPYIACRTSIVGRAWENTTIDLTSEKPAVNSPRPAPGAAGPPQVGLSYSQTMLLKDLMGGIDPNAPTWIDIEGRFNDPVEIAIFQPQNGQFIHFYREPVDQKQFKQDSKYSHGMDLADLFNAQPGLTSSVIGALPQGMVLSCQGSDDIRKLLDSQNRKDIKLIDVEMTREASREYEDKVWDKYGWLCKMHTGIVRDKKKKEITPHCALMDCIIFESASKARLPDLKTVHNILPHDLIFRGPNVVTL

For `CCCn1c(=O)c2[nH]c(-c3cnn(Cc4cccc(C(F)(F)F)c4)c3)nc2n(CC)c1=O`, the Potency result in test [1], in [2] and in [3] was “inactive” each time. For the same compound, the activity change, negative = inhibition in [4] is -10.8%.

Turning to `O=C(CCCCCCC(=O)Nc1cccnc1)NO`, the Potency entry in test [1], in test [5] and in [4] was “inactive” throughout. Also, the Potency in test [2] was 19.3 µM (active).

As for `N=c1ccn2c(n1)O[C@H]1[C@H](O)[C@@H](CO)O[C@H]12`, in test [6], the compound was classed as inactive. Moreover, the Potency entry in test [1], in test [2] and in test [5] was “inactive” each time.

As to `CCN(CC)CCNC(=O)c1ccc2nc(-c3ccccc3)c(-c3ccc(CN4CCC(n5c(=O)[nH]c6ccccc65)CC4)cc3)nc2c1`, the Potency is 34.3 µM (active) in [1], 21.7 µM (active) in test [2], 5.62 µM (active) in [3] and 4.47 µM (active) in test [4].

Take `COc1cc(C(=O)N2CCC(N3CCN(C)CC3)CC2)ccc1Nc1ncc2c(n1)N(C)c1ccccc1C(=O)N2C`: the Potency entry in test [1] is “inactive”. The Potency is 17.2 µM (active) in test [2], 10.9 µM (active) in [5] and 31.6 µM (active) in test [4].

Regarding `C[C@H](CCC(=O)O)[C@H]1CC[C@H]2[C@H]3[C@@H](CC[C@]12C)[C@@]1(C)CC[C@@H](O)C[C@H]1C[C@@H]3O`, the parasite growth, % of DMSO control in [7] turned out to be 8.82%. This compound also had a parasite growth remaining, % of DMSO control (lower = more inhibition) in test [8] of 12.3%. For the same compound, the parasite growth, % of control (lower = inhibition) in [9] was 16.6%. The compound also gave a growth, % of control in test [10] of 23.1%. Moreover, the Potency entry in [1], in test [2], in test [11], in [13] and in test [3] was “inactive” each time. For the same compound, the outcome in test [12] and in test [14] was inactive.

For the compound `CC(C)C[C@H](CC(=O)O)C(=O)N[C@@H](Cc1c[nH]c2ccccc12)C(=O)N[C@@H](C)c1ccccc1`, the Potency entry in test [1], in test [2], in test [5] and in test [3] was “inactive” throughout. In addition, the activity change, negative = inhibition in test [4] was -6.02%.

For `CCc1ccc(C(=O)Nc2cc(CN3CCN(C)CC3)cc(C(F)(F)F)c2)cc1C#Cc1cnc2ccnn2c1`, the Potency result in test [1] is “inactive”. Moreover, the Potency is 21.7 µM (active) in [2], 31.6 µM (active) in test [3] and 22.4 µM (active) in [4].

Regarding `CC(C)c1cc(-c2n[nH]c(=O)n2-c2ccc3c(ccn3C)c2)c(O)cc1O`, the Potency was 0.385 µM (active) in test [1], 0.243 µM (active) in [2] and 0.306 µM (active) in test [5]. Moreover, the activity change, negative = inhibition in [4] is -96%.

Consider `Cc1ccc2nc(NCCN)c3ncc(C)n3c2c1`, for which the Potency was 17.2 µM (active) in test [1], 19.3 µM (active) in test [2] and 19.2 µM (active) in test [15].

Turning to `CC=C(C)C(=O)O[C@H]1C(C)=C[C@]23C(=O)[C@@H](C=C(CO)[C@@H](O)[C@]12O)[C@H]1[C@@H](C[C@H]3C)C1(C)C`, in test [8], the parasite growth remaining, % of DMSO control (lower = more inhibition) was determined as 78.2%. Further, the Potency entry in test [1] and in test [5] was “inactive” throughout. Further, the Potency in test [2] was 4.32 µM (active).

As to `CN(C)C(=O)/N=N/C(=O)N(C)C`, the Potency entry in [16], in test [1], in test [2] and in [5] was “inactive” each time. The compound was called inactive in test [6].

For the compound `O=C(O)CCCCCC(=O)NN=C1CCCC1`, the Potency result in test [1], in test [2] and in test [3] was “inactive” each time. Moreover, the activity change, negative = inhibition in test [4] is -16.8%.

As to `CNC(=O)c1c(F)cccc1Nc1nc(Nc2cc3c(cc2OC)CCN3C(=O)CN(C)C)nc2[nH]ccc12`, the Potency result in test [1], in test [2] and in test [3] was “inactive” each time. In test [4], the Potency was 20 µM (active).

Values taken from PubChem BioAssay (NCATS).
